We go through 23 compounds from PubChem BioAssay (NCI).

Experiment [1] can be described thus: NCI Yeast Anticancer Drug Screen. Data for the rad50 strain (AID 155).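 Further: 0% = growth of vehicle-only cultures of the same strain.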 The settings on record: S. cerevisiae rad50 strain growth inhibition; at 50.0 µM; stronger effect = higher value. The procedure, abridged:
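Inhibition values express reduced yeast growth in compound-treated cultures relative to vehicle-treated controls.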

The nature of experiment [2]: NCI Yeast Anticancer Drug Screen. Data for the mec2-1 strain (AID 157). Particulars: S. cerevisiae mec2-1 strain, at 50.0 µM, stronger effect = higher value. Put shortly:
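Using mec2-1 yeast: add compound, measure growth, express inhibition versus vehicle-treated cultures.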

A short description of experiment [3]: NCI Yeast Anticancer Drug Screen. Data for the sgs1 mgt1 strain (AID 161).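 Further: 0% = growth of cultures given vehicle only.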 The settings on record: S. cerevisiae sgs1 mgt1 strain, at 50.0 µM, stronger effect = higher value. Put shortly:
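This yeast growth screen uses a strain with defined DNA-repair lesions; compound-treated growth is compared with vehicle-treated growth.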

A short description of experiment [4]: NCI Yeast Anticancer Drug Screen. Data for the mlh1 rad18 strain (AID 175). The settings on record: S. cerevisiae mlh1 rad18 strain growth inhibition; at 50.0 µM; stronger effect = higher value. The procedure, abridged:
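Steps: expose repair-defective yeast to compound; measure growth; express inhibition against vehicle-treated controls.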

Experiment [5] can be described thus: NCI Yeast Anticancer Drug Screen. Data for the cln2 rad14 strain (AID 165).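 Further: 0% = growth equal to vehicle treated cultures.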 Particulars: S. cerevisiae cln2 rad14 strain, at 50.0 µM, stronger effect = higher value. The procedure, abridged: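 Yeast strain cln2 rad14, bearing defects in cell cycle control and DNA repair, serves as the test system; values reflect growth inhibition compared with vehicle.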
Experiment [6] is described as follows: NCI Yeast Anticancer Drug Screen. Data for the bub3 strain (AID 167). Particulars: S. cerevisiae bub3 mutant strain, at 50.0 µM, stronger effect = higher value. Put shortly:
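Steps: expose the mutant yeast strain to compound; grow alongside vehicle-treated cultures; measure growth; express inhibition against the vehicle cultures.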

About 79,000 compounds went through this panel and 15% of them were active in at least one assay; those are over-represented in the sample as a whole. Unmarked numbers belong to inactive results. Active and inactive are the calls of the source. No stated cut-off is given here; in the data, active means growth inhibition above about 70%; inactive means the rest.

Regarding `COC(=O)c1nc(Br)cnc1N`, the growth inhibition in experiment [1] was 8.05%; in experiment [2] it was -8.4%; in experiment [3], 2.1%; in experiment [4], -0.45%.
With `COC(=O)/C=C\C(C#N)(C#N)N=Cc1ccsc1`, the growth inhibition in experiment [1] is 67.9%; in experiment [2], 75.5% (active); in experiment [3], 79.8% (active); in experiment [5], 29.6%; in experiment [4], 87.6% (active).
Regarding `C=CC1=C(C)C2=NC1=CC1=NC(=C(CC)/C1=C\O)C=C1N=C3C(=C1C)C(=O)[C@H](C(=O)OC)C3=C1NC(=C2)[C@@H](C)[C@@H]1CCC(=O)O`, the growth inhibition is -19.7% in experiment [1]; 0.7% in experiment [2]; 4.1% in experiment [3]; 9.15% in experiment [5]; -15.9% in experiment [4].
With `COC(=O)/C(=N\NC(=S)NN)C(C(=O)OC)C(=O)C(=O)Nc1cccc(C(F)(F)F)c1` (stereo not drawn), the growth inhibition in experiment [1] was 0.3%; in experiment [2], 1.4%; in experiment [3], 8.9%; in experiment [5], 5.6%; in experiment [4], 24.1%.
For `CC(C)Cc1ccc(C(C)C(=O)O)cc1` (stereo not drawn), the growth inhibition in experiment [1] is 0.5%; in experiment [2] it was 9.7%; in experiment [3] it was -4.5%; in experiment [6], -26.1%; in experiment [4] it was 3.25%.
For the compound `CCOC(=O)C(C#N)C(C(C)=O)C(=O)OCC` (stereo not drawn), the growth inhibition in experiment [1] was 9.15%; in experiment [2], -1.45%; in experiment [4] it was 31.4%.
For the compound `O=C1NC(c2ccc3ccccc3c2)Nc2ccccc21` (stereo not drawn), the results for the growth inhibition in experiment [1], in experiment [2] and in experiment [4] were -2.85%, -9.2% and 19.1%, respectively.
In the case of `Cc1cc(CSC(=N)N)c(C)cc1CSC(=N)N`, the growth inhibition in experiment [1] was -12.1%; in experiment [2], -39.6%; in experiment [4] it was -7.5%.
In the case of `CN(C)c1ccc(/C=N/n2c(-c3ccccc3)nc3ccccc3c2=O)cc1`, the growth inhibition in experiment [1] was 14.3%; in experiment [2], 14.2%; in experiment [3], 43.8%; in experiment [5], 13.4%; in experiment [4], -41%.
On the same counts, the results for `C=CCNC1=C2C[C@@H](C)C[C@@H](OC)[C@@H](OC(=O)CCCN)[C@H](C)/C=C(\C)[C@@H](OC(N)=O)[C@H](OC)/C=C\C=C(/C)C(=O)NC(=CC1=O)C2=O` are -5.15%, -0.55%, 14.2%, 13.2% and 4.6%.
With `CCC(=O)C(CC)c1cccc(OC)c1` (stereo not drawn), the growth inhibition in experiment [1] is 16.6%; in experiment [2], -3.8%; in experiment [3] it was 12.2%; in experiment [5], 25.3%; in experiment [4], 21.4%.
On the same counts, the results for `CC12CCC(CC1)C(C)(C)O2` are -1.95%, 3.3%, -2.5%, 9.6% and 4.7%.
`CCC(=O)CC1CCCC(CC(=O)CC)N1C` (stereo not drawn): the growth inhibition in experiment [1] was -4.6%; in experiment [2], -2.55%; in experiment [4], 17.6%.
For the compound `OCC(CO)(CO)COCC(CO)(CO)COCC(CO)(CO)CO`, the growth inhibition was -43% in experiment [1], -42.5% in experiment [2], -20.9% in experiment [3] and -25.1% in experiment [4].
Regarding `CCCCCCC(C/C=C\CCCCCCCC(=O)OC)OC(C)=O` (stereo not drawn), the growth inhibition was -10.2% in experiment [1], -16.7% in experiment [2] and -4.5% in experiment [4].
Take `CNC(=S)c1nnsc1N`: the growth inhibition was 1.7% in experiment [1]; -0.8% in experiment [2]; 21.6% in experiment [3]; -2.45% in experiment [5]; -0.4% in experiment [4].
For the compound `NC1N=C(c2ccc(Cl)cc2)C2=C(N1)c1ccccc1CC2` (stereo not drawn), the growth inhibition in experiment [1] was -7.1%; in experiment [2] it was 0.9%; in experiment [3], -0.75%; in experiment [5], 8.05%; in experiment [4] it was -50.7%.
For `Cc1nnc(SCC2=C(C(=O)O)N3C(=O)C(NC(=O)Cn4cnnn4)C3SC2)s1` (stereo not drawn), the growth inhibition in experiment [1] is 41.8%; in experiment [2] it was 3.45%; in experiment [3], 15.6%; in experiment [6] it was -1.9%; in experiment [4], 13.3%.
Turning to `O=C(O)c1cn(C2CC2)c2cc(N3CCNCC3)c(F)cc2c1=O`, the growth inhibition is 8.9% in experiment [1]; -6.4% in experiment [2]; -13.1% in experiment [3]; -19.5% in experiment [6]; -0.35% in experiment [4].
As to `CC(=O)[CH-]C(=O)c1ccccc1.CC(=O)[CH-]C(=O)c1ccccc1.O=S(=O)([O-])c1cc([O-])c2c([O-])cc(S(=O)(=O)[O-])cc2c1.[Na+].[Zr+4]`, the growth inhibition in experiment [1] is 21.3%; in experiment [2], -7.6%; in experiment [3], 25.6%; in experiment [6] it was 37.9%; in experiment [4], 10.8%.
As to `Cc1cc(S(=O)(=O)O)c(NC(=O)c2oc3cc(O)ccc3c(=O)c2C)cc1Cl`, the growth inhibition in experiment [1] was -9.4%; in experiment [2] it was -22.9%; in experiment [3], 3.9%; in experiment [5], 9.5%; in experiment [4] it was 3.95%.
As for `O=C(/C=C(\[O-])c1ccccc1)CCCCCCC(=O)/C=C(\[O-])c1ccccc1.O=C(/C=C(\[O-])c1ccccc1)CCCCCCC(=O)/C=C(\[O-])c1ccccc1.O=C(/C=C(\[O-])c1ccccc1)CCCCCCC(=O)/C=C(\[O-])c1ccccc1.[La+3].[La+3]`, the growth inhibition in experiment [1] was -2.3%; in experiment [2] it was -8.75%; in experiment [3] it was 5.5%; in experiment [6], 12.3%; in experiment [4] it was -10.1%.
For the compound `COc1ccc2c(C)cc(N/N=C/c3ccc(C)s3)nc2c1`, the growth inhibition in experiment [1] is -23.4%; in experiment [2], -26.5%; in experiment [3], -19.4%; in experiment [5], 9.05%; in experiment [4] it was -12.1%.
